Measured values taken from PubChem BioAssay AID1159580 (chemical genetic matrix, 2015).
Several values for one entry are separate records, joined by “and”; a condition that tells them apart may be missing. Identical values can stand only once. About 2,000 (36%) of roughly 5,500 compounds were called active. About 18% were inconclusive and are not listed. No stated cut-off is given here; in the data, active means normalized growth mostly below about 0.91 (no sharp cut-off); inconclusive means no clear call, values can overlap the other calls; inactive means mostly above about 0.92. The list shows a part of the results.

Experiment: chemical genetic growth profiling, strain panel (AID 1159580);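 further: tested at 20 µM; growth read once vehicle control cultures reached saturation at 30 °C; 1 = growth at the plate median or of vehicle wells; lower values mean less growth of the strain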
Settings: S. cerevisiae deletion strains, growth OD

Measured: normalized growth

CC(NC(C)(C)C)C(=O)c1cccc(Cl)c1 (stereo not given)
inactive: locus YAL013W, strain DEP1, hits give low values 1.01 | locus YAL021C, strain ccr4, hits give low values 1.02 | locus YAL026C, strain drs2, hits give low values 1 | locus YAL030W, strain snc1, hits give low values 0.998 | locus YAL040C, strain CLN3, hits give low values 0.958 | locus YBL061C, strain skt5, hits give low values 0.993 | locus YBR009C, strain hhf1, hits give low values 1 | locus YBR021W, strain FUR4, hits give low values 0.995 | locus YBR023C, strain chs3, hits give low values 0.996 | locus YBR171W, strain sec66, hits give low values 0.996 | locus YBR229C, strain ROT2, hits give low values 1 | locus YBR231C, strain swc5, hits give low values 1 | locus YBR279W, strain paf1, hits give low values 0.998 | locus YCL011C, strain gbp2, hits give low values 1 | locus YCL016C, strain dcc1, hits give low values 0.995 | locus YCL029C, strain bik1, hits give low values 1.05 | locus YCL061C, strain MRC1, hits give low values 0.994 | locus YCL069W, strain vba3, hits give low values 0.994 | locus YCR088W, strain abp1, hits give low values 1 | locus YDL005C, strain med2, hits give low values 0.993 | locus YDL035C, strain GPR1, hits give low values 1.01 | locus YDL040C, strain nat1, hits give low values 0.994 | locus YDL074C, strain BRE1, hits give low values 0.988 | locus YDL101C, strain DUN1, hits give low values 1.02 | locus YDL134C, strain PPH21, hits give low values 1 | locus YDL185W, strain tfp1, hits give low values 1.02 | locus YDL192W, strain arf1, hits give low values 1.03 | locus YDR001C, strain nth1, hits give low values 1.01 | locus YDR069C, strain doa4, hits give low values 1 | locus YDR101C, strain arx1, hits give low values 1.03 | locus YDR137W, strain rgp1, hits give low values 1 | locus YDR150W, strain NUM1, hits give low values 1.01 and 0.976 | locus YDR159W, strain sac3, hits give low values 0.997 | locus YDR162C, strain NBP2, hits give low values 1.01 | locus YDR195W, strain ref2 0.989 | locus YDR297W, strain sur2, hits give low values 1 | locus YDR318W, strain mcm21, hits give low values 1.02 | locus YDR334W, strain swr1, hits give low values 0.986 | locus YDR335W, strain msn5, hits give low values 1 | locus YDR363W, strain ESC2, hits give low values 1.02 | locus YDR388W, hits give low values 1.02 | locus YDR392W, strain spt3, hits give low values 0.978 | locus YDR502C, strain sam2, hits give low values 1.04 | locus YEL003W, strain gim4, hits give low values 1 | locus YEL037C, strain rad23, hits give low values 1 | locus YEL061C, strain CIN8 (second series), hits give low values 1 | locus YEL061C, strain CIN8, hits give low values 1.01 | locus YER002W, strain NOP16, hits give low values 0.979 | locus YER015W, strain faa2, hits give low values 1 | locus YER016W, strain bim1, hits give low values 1 | locus YER110C, hits give low values 1.05 | locus YER111C, strain swi4, hits give low values 0.987 | locus YER155C, strain BEM2 (second series), hits give low values 1.01 | locus YER155C, strain BEM2, hits give low values 1 | locus YER167W, strain BCK2, hits give low values 1.01 | locus YFR010W, strain ubp6, hits give low values 1 | locus YGL078C, strain dbp3, hits give low values 1 | locus YGL086W, strain mad1, hits give low values 1 | locus YGL167C, strain pmr1, hits give low values 0.991 | locus YGL173C, strain kem1, hits give low values 0.977 | locus YGL227W, strain vid30, hits give low values 0.992 | locus YGL240W, strain doc1, hits give low values 1.02 | locus YGL248W, strain PDE1, hits give low values 1.01 | locus YGL253W, strain hxk2, hits give low values 0.992 | locus YGR078C, strain PAC10, hits give low values 1.01 | locus YGR135W, strain pre9, hits give low values 1.02 | locus YGR229C, strain SMI1, hits give low values 0.999 | locus YGR252W, strain gcn5, hits give low values 0.989 | locus YHR013C, strain ard1, hits give low values 0.976 | locus YHR027C, strain rpn1, hits give low values 0.996 | locus YHR030C, strain SLT2, hits give low values 1.01 and 1 | locus YHR079C, strain IRE1 (second series), hits give low values 1.02 | locus YHR079C, strain IRE1, hits give low values 0.999 | locus YHR094C, strain hxt1, hits give low values 1.02 | locus YHR129C, strain ARP1, hits give low values 1.02 | locus YHR142W, strain chs7, hits give low values 1 | locus YHR200W, strain rpn10, hits give low values 1.02 | locus YIL066C, strain RNR3, hits give low values 1.01 | locus YIL073C, strain SPO22, hits give low values 1.07 | locus YIL125W, strain kgd1, hits give low values 1.02 | locus YIR030C, strain dcg1, hits give low values 1.04 | locus YJL092W, strain hpr5, hits give low values 0.995 | locus YJL095W, strain BCK1 (second series), hits give low values 0.997 | locus YJL095W, strain BCK1, hits give low values 1.01 and 0.995 | locus YJL115W, strain asf1, hits give low values 0.996 | locus YJL129C, strain trk1, hits give low values 1.01 | locus YJL134W, strain LCB3, hits give low values 1.01 | locus YJL154C, strain vps35, hits give low values 1.01 | locus YJL164C, strain tpk1, hits give low values 1 | locus YJL166W, strain qcr8, hits give low values 0.993 | locus YJL168C, strain set2, hits give low values 1.02 | locus YJL187C, strain SWE1 (second series), hits give low values 1.02 | locus YJL187C, strain SWE1, hits give low values 0.996 | locus YJR043C, strain POL32, hits give low values 1 | locus YJR066W, strain TOR1, hits give low values 0.969
